# PubChem BioAssay (Tox21)
# Where “and” joins values, the source holds several entries; their conditions need not be identical. Equal entries are not always repeated. Inconclusive results are not listed. A call without a number means that no potency is given here. Some compounds were tested as several samples or in several runs, with calls that do not always agree. Calls of active or inactive are those of the source. Unless noted, calls come from the whole dose curve; as a rule, active = well fitted curve in the direction sought with a large enough effect in the repeat runs; inconclusive = weak or mixed curves; inactive = no such curve, though single readings can be large; an effect the other way counts as inactive or inconclusive.
# Tests used:
# [1] = qHTS assay to identify small molecule that activate the aryl hydrocarbon receptor (AhR) signaling pathway - cell viability counter screen (AID 743086); note: nearly all actives have a fitted effect of over 45% in size; note: potency is the fitted concentration of half-maximal effect
# Method in brief: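 HepG2-AhR-luc (HG2L7.5c1) cells, 4000/well, were preincubated 5 h at 37C, exposed to compound in qHTS format for 24 hr at 37C, then given CellTiter-Fluor for 30 min; viability was read as fluorescence in the reporter wells.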
# [2] = qHTS assay to identify small molecule antagonists of the peroxisome proliferator-activated receptor gamma (PPARg) signaling pathway - cell viability counter screen (AID 743194); settings: Potency: co-treated with 50 nM rosiglitazone unless noted; note: nearly all actives have a fitted effect of over 55% in size; note: potency is the fitted concentration of half-maximal effect
# Method in brief: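 PPARg-UAS-bla HEK293H cells were plated, rested 5 h at 37 C, then treated with compounds plus rosiglitazone (50 nM final) for 17 h at 37 C; viability was then read by CellTiter-Glo luminescence after 30 min at room temperature.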
# [3] = qHTS assay for small molecule agonists of the antioxidant response element (ARE) signaling pathway - cell viability counter screen (AID 743203; calls by dose curve; note: nearly all actives have a fitted effect of over 55% in size; note: potency is the fitted concentration of half-maximal effect)
# Method in brief: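 Cytotoxicity was tested in parallel with the ARE reporter screen. ARE-bla HepG2 cells were exposed to compounds for 16 hrs, and viability was taken from CellTiter-Glo luminescence.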
# [4] = qHTS assay for small molecule activators of the heat shock response signaling pathway (AID 743210; active = well fitted activation curve with a large enough effect in the signal ratio in the repeat runs, with a control signal flat, not every such curve was filed as active; the % refers to the signal ratio; note: potency is the fitted concentration of half-maximal effect;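 for activation: HeLa cells with beta-lactamase reporter driven by heat shock elements; series mostly up to about 63 µM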)
# Method in brief: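 Activation of heat shock element-controlled beta-lactamase expression is measured in HeLa cells by LiveBLAzer FRET fluorescence, with compound exposure lasting 5 h at 37 C and substrate loading 2.5 h at room temperature.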
# [5] = qHTS assay to identify small molecule agonists of the peroxisome proliferator-activated receptor delta (PPARd) signaling pathway - cell viability counter screen (AID 743211); note: nearly all actives have a fitted effect of over 55% in size; note: potency is the fitted concentration of half-maximal effect
# Method in brief: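 Multiplexed format: after the 2 h room-temperature LiveBLAzer B/G FRET step, CellTiter-Glo was added to the same wells. Luminescence after 30 min gave cell viability; compound exposure was 17 h at 37C.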
# [6] = qHTS assay for small molecule activators of the heat shock response signaling pathway - cell viability counter screen (AID 743209); note: nearly all actives have a fitted effect of over 50% in size; note: potency is the fitted concentration of half-maximal effect
# Method in brief: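 Cytotoxicity counter screen run in parallel with the HSE beta-lactamase reporter, using the same wells. HeLa HSE-bla cells received compound for 5 h at 37 C; ATP-based CellTiter-Glo luminescence was measured after 30 min at room temperature.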
# [7] = target: Peroxisome proliferator-activated receptor gamma (Homo sapiens) (UniProt P37231); assay: qHTS assay to identify small molecule agonists of the peroxisome proliferator-activated receptor gamma (PPARg) signaling pathway (AID 743094; active = well fitted activation curve with a large enough effect in the signal ratio in the repeat runs, not every such curve was filed as active; the % refers to the signal ratio)
# Peroxisome proliferator-activated receptor gamma (Homo sapiens), sequence (P37231 whole entry, looked up): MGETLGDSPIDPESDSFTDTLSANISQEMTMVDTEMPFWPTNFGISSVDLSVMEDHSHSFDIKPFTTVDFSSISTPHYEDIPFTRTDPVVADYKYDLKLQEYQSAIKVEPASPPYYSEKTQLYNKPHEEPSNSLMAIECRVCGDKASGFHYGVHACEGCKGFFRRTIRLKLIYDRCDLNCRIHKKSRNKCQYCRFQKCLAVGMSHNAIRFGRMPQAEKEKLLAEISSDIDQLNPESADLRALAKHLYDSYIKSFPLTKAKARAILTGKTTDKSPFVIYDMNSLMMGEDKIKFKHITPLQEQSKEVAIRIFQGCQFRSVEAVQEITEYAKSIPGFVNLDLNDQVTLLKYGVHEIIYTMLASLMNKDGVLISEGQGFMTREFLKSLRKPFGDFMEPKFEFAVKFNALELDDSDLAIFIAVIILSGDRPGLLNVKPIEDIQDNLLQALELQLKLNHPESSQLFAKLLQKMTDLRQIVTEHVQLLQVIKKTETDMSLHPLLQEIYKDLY
# Method in brief: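 Cells from the PPARg UAS-bla HEK293H line are plated and incubated 5 h at 37C. Compounds in DMSO are pinned in and left 17 h at 37C. LiveBLAzer B/G substrate is then added for 1 h at room temperature before fluorescence is measured.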
# [8] = target: Peroxisome proliferator-activated receptor gamma (Homo sapiens) (UniProt P37231); assay: qHTS assay to identify small molecule antagonists of the peroxisome proliferator-activated receptor gamma (PPARg) signaling pathway (AID 743191; calls by dose curve; note: nearly all actives have a fitted effect of over 30% in size; note: potency is the fitted concentration of half-maximal effect)
# Method in brief: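 GeneBLAzer PPARg UAS-bla HEK293H cells carrying a UAS-driven beta-lactamase reporter were plated at 3000 cells/well, preincubated 5 h at 37C, then given compound for 17 h at 37C; LiveBLAzer B/G FRET substrate was read after 1 h at room temperature.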
# [9] = qHTS assay for small molecule agonists of the antioxidant response element (ARE) signaling pathway (AID 743202; active = well fitted activation curve with a large enough effect in the signal ratio in the repeat runs, not every such curve was filed as active; the % refers to the signal ratio; note: potency is the fitted concentration of half-maximal effect)
# Method in brief: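 Steps: seed ARE-bla HepG2 cells (2,000/well); incubate 5 h at 37 C; add compounds by pin tool; incubate 16 h at 37 C; add FRET substrate; read fluorescence after 2 h at RT.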
compound,measurement,setting,value
CCOCCOC(C)=O,Potency,[1],inactive
same,Potency,[2],inactive
same,Potency,[3],inactive
same,Potency,[4],inactive
same,Potency,[5],inactive
O=c1c(C2CC(c3ccc(-c4ccc(Br)cc4)cc3)Cc3ccccc32)c(O)sc2ccccc12 (centres undefined),Potency,[2],13.3 µM (active)
same,Potency,[3],33.5 µM (active)
same,Potency,[5],29.8 µM (active)
Cn1cc(C2=C(c3cn(C4CCN(Cc5ccccn5)CC4)c4ccccc34)C(=O)NC2=O)c2ccccc21,Potency,[1],inactive
same,Potency,[2],inactive
same,Potency,[6],inactive
same,Potency,[5],inactive
CS(=O)(=O)c1ccc(C(=O)C2C(=O)CCCC2=O)c([N+](=O)[O-])c1,Potency,[1],inactive
same,Potency,[3],inactive
same,Potency,[6],inactive
same,Potency,[4],inactive
same,Potency,[5],inactive
CC1(c2ccc(Oc3ccccc3)cc2)OC(=O)N(Nc2ccccc2)C1=O (centres undefined),Potency,[1],inactive
same,Potency,[2],8.76 µM (active)
same,Potency,[3],24.5 µM (active)
same,Potency,[6],34.9 µM (active)
same,Potency,[5],49.3 µM (active)
O=[N+]([O-])c1c2ccccc2cc2ccccc12,Potency,[1],inactive
same,Potency,[6],inactive
O=C(O)C1C2CCC(O2)C1C(=O)O (centres undefined),Potency,[1],inactive
same,Potency,[2],inactive
same,Potency,[3],inactive
same,Potency,[6],inactive
same,Potency,[4],inactive
same,Potency,[5],inactive
O=C(CCl)Nc1ccccc1,Potency,[1],61.1 µM (active)
same,Potency,[2],15.5 µM (active)
same,Potency,[6],43.6 µM (active)
same,Potency,[5],49 µM (active)
CC(=O)OC1(c2ccccc2)CCN(CCc2ccccc2)CC1,Potency,[7],inactive
same,Potency,[2],inactive
same,Potency,[3],inactive
same,Potency,[6],inactive
same,Potency,[4],inactive
S=C(SSC(=S)N1CCCCC1)N1CCCCC1,Potency,[2],inactive
same,Potency,[3],inactive
same,Potency,[6],0.106 µM (active)
same,Potency,[5],0.188 µM (active)
CN(C)c1ccc(N=Nc2ccccc2)cc1,Potency,[2],inactive
same,Potency,[3],inactive
same,Potency,[6],inactive
same,Potency,[5],inactive
CCN(CC)C(=S)[S-].CCN(CC)C(=S)[S-].[Zn+2],Potency,[1],inactive
same,Potency,[2],2.17 µM (active)
same,Potency,[3],3.82 µM (active)
same,Potency,[5],0.545 µM (active)
CC(C)CC(C)Nc1ccc(Nc2ccccc2)cc1 (centres undefined),Potency,[1],67.4 µM (active)
same,Potency,[2],42.9 µM (active)
same,Potency,[6],54 µM (active)
same,Potency,[5],38.3 µM (active)
O=C(Nc1ccc2[nH]ccc2c1)c1cc2cc(F)ccc2n1Cc1cccc(F)c1,Potency,[2],19.5 µM (active)
same,Potency,[3],30.6 µM (active)
same,Potency,[6],49 µM (active)
same,Potency,[5],24.5 µM (active)
CC[C@H]1C[C@@H]2C[C@H]3c4[nH]c5ccc(OC)cc5c4CCN(C2)[C@@H]13,Potency,[1],inactive
same,Potency,[2],inactive
same,Potency,[6],inactive
same,Potency,[4],45.9 µM (active)
same,Potency,[5],60.1 µM (active)
CCCSP(=O)(OCC)SCCC,Potency,[1],inactive
same,Potency,[6],inactive
same,Potency,[4],inactive
C=CCC1=C(C)C(OC(=O)C2C(C=C(C)C)C2(C)C)CC1=O (centres undefined),Potency,[2],58.3 µM (active)
same,Potency,[6],46.3 µM (active)
C[C@@H]1O[C@@H](O[C@@H]2C=C3CC[C@@H]4[C@H](CC[C@]5(C)[C@@H](c6ccc(=O)oc6)CC[C@]45O)[C@@]3(C)CC2)[C@H](O)[C@H](O)[C@H]1O,Potency,[1],inactive
same,Potency,[2],0.0119 µM (active)
same,Potency,[3],0.0211 µM (active)
same,Potency,[6],0.006 µM (active)
same,Potency,[5],0.0188 µM (active)
c1ccc(OCC2CO2)cc1 (centres undefined),Potency,[1],inactive
same,Potency,[2],inactive
same,Potency,[3],inactive
same,Potency,[6],inactive
CCCCOCN(C(=O)CCl)c1c(CC)cccc1CC,Potency,[1],inactive
same,Potency,[2],inactive
same,Potency,[6],inactive
CN(C)C(=S)S,Potency,[1],inactive and 21.7 µM (active)
same,Potency,[2],inactive
same,Potency,[3],inactive
same,Potency,[6],5 µM (active) and inactive and 2.19 µM (active)
same,Potency,[5],546 nM (active) and 5.49 µM (active)
CC1(C)C(/C=C(\Cl)C(F)(F)F)C1C(=O)OC(C#N)c1cccc(Oc2ccccc2)c1 (centres undefined),Potency,[1],inactive
same,Potency,[2],inactive
same,Potency,[6],inactive
same,Potency,[5],inactive
CCCN(CCC)CCc1c[nH]c2ccccc12,Potency,[7],inactive
same,Potency,[8],inactive
same,Potency,[2],inactive
same,Potency,[6],inactive
same,Potency,[5],inactive
C[C@H]1O[C@@H](O[C@H]2[C@@H](O)C[C@H](O[C@H]3[C@@H](O)C[C@H](O[C@H]4CC[C@@]5(C)[C@H](CC[C@@H]6[C@@H]5CC[C@]5(C)[C@@H](C7=CC(=O)OC7)CC[C@]65O)C4)O[C@@H]3C)O[C@@H]2C)C[C@H](O)[C@@H]1O,Potency,[1],inactive
same,Potency,[2],7.8 nM (active) and 33.5 nM (active)
same,Potency,[3],10.9 nM (active) and 6 nM (active)
same,Potency,[6],87.7 nM (active) and 376 nM (active)
same,Potency,[5],0.119 µM (active)
O=C/C(Cl)=C(/Cl)C(=O)O,Potency,[1],inactive
same,Potency,[2],inactive
same,Potency,[3],inactive
same,Potency,[6],38.9 µM (active)
same,Potency,[5],inactive
O=C(CCCN1CCC2(CC1)C(=O)NCN2c1ccccc1)c1ccc(F)cc1,Potency,[7],inactive
same,Potency,[2],inactive
same,Potency,[9],2.98 µM (active)
same,Potency,[6],inactive
same,Potency,[4],inactive
same,Potency,[5],inactive
COc1cccc2c1C(=O)c1c(O)c3c(c(O)c1C2=O)C[C@@](O)(C(=O)CO)CC3OC1CC(N2CCOC(OC)C2)C(O)C(C)O1 (some centres undefined),Potency,[3],9.44 µM (active)
same,Potency,[4],inactive
same,Potency,[5],inactive
[Cd+2].[Cl-].[Cl-],Potency,[1],2.19 µM (active) and 3.06 µM (active)
same,Potency,[2],1.55 µM (active)
same,Potency,[5],2.21 µM (active) and 1.38 µM (active)
O=c1[nH]c2ccccc2n1CCCN1CCC(n2c(=O)[nH]c3cc(Cl)ccc32)CC1,Potency,[2],inactive
same,Potency,[3],inactive
same,Potency,[6],inactive
same,Potency,[4],inactive
Clc1ccc(CCC(Cn2ccnc2)Sc2c(Cl)cccc2Cl)cc1 (centres undefined),Potency,[1],inactive
same,Potency,[5],29.8 µM (active)
ClC1=C(Cl)C2(Cl)C3C(Cl)C(Cl)CC3C1(Cl)C2(Cl)Cl (centres undefined),Potency,[1],inactive
same,Potency,[2],24.5 µM (active)
same,Potency,[3],61.1 µM (active)
same,Potency,[6],21.8 µM (active) and 38.9 µM (active)
same,Potency,[5],21.8 µM (active) and 24.5 µM (active)
COP(=S)(OC)Oc1cc(Cl)c(Br)cc1Cl,Potency,[7],inactive
same,Potency,[8],43.6 µM (active)
same,Potency,[2],34.7 µM (active)
same,Potency,[6],inactive
same,Potency,[4],inactive
same,Potency,[5],inactive
